Assay: A549 cell viability effects, profiling panel, calcein-AM fluorescence, 48 h, basal (AID 1162); also: test concentration not given here
Conditions: higher = more signal
`COCCOC(=O)N1C(=O)[C@@]2(c3cc(C#CCNC(N)=O)ccc31)[C@H](C(=O)N1CCc3cc(OC)c(OC)cc3C1)[C@H]1C(=O)O[C@H](c3ccccc3)[C@H](c3ccccc3)N1[C@@H]2c1ccc(OCCO)cc1` gave a z-score of -0.21. For `CCOC(=O)C1=CC[C@@H](c2ccccc2)N(S(=O)(=O)c2ccc(C)cc2)[C@H]1C(=O)OCC`, the z-score was -0.613. For `O=C(CS)NCCCCCCNC(=O)[C@@H]1C[C@@H]2C(=O)N3CCC[C@H]3C(=O)N2[C@@H]1c1ccc(O)cc1`, the z-score was -1.09. Work on `CCOC(=O)C1=CCC(c2ccc([N+](=O)[O-])cc2)N(S(=O)(=O)c2ccc(C)cc2)C1` (centres undefined) yielded a z-score of -0.561. Molecule `COCCOC(=O)N1C(=O)[C@@]2(c3cc(C#CCNC(N)=O)ccc31)[C@H](c1ccc(O)cc1)N1[C@H](c3ccccc3)[C@H](c3ccccc3)OC(=O)[C@H]1[C@@H]2C(=O)Nc1nc2ccccc2s1` has a z-score of 1.7. For `O=c1cccc(CCc2ccccc2)o1`, the z-score was -0.0082. With `O=C1N(CCS(=O)(=O)c2ccccc2)Cc2ccccc2[C@H]2OC(c3ccc(OCCCO)cc3)=N[C@@]12CCS(=O)(=O)c1ccccc1` the z-score was 1.02. Work on `CN(C)C(=O)[C@@]1(CCC(=O)OC(C)(C)C)N=C(c2ccc(OCCCO)cc2)O[C@H]1c1ccccc1` yielded a z-score of -0.211. `O=C1C2C=CC(C(O)c3ccc(-c4ccccc4)s3)N(n3cnnc3)C2C(=O)N1Cc1ccccc1` (centres undefined) showed a z-score of -0.787. `CC(C)C(O)C1C=CC2C(=O)N(c3ccccc3)C(=O)C2N1Nc1ccc(C#N)cc1` (centres undefined) gave a z-score of -0.777. In the case of `COC(=O)c1ccc(C(O)C2C=CC3C(=O)N(C)C(=O)C3N2NC(=O)OC(C)(C)C)o1` (centres undefined), the z-score was 0.441. Work on `CCOC(=O)C1=C[C@@H](CC)N(S(=O)(=O)c2ccc(C)cc2)[C@H]1c1ccccc1` yielded a z-score of -0.934. For `COC(=O)[C@@]1(Cc2ccccc2)[C@H]2c3cc(C(=O)N(C)C)n(Cc4c(-c5ccccc5)noc4C)c3C[C@H]2CN1C(=O)c1ccccc1`, the z-score was -0.914. `COCCOC(=O)N1C(=O)[C@@]2(c3cc(C#CCNC(N)=O)ccc31)[C@H](c1ccccc1OCCO)N1[C@H](c3ccccc3)[C@H](c3ccccc3)OC(=O)[C@H]1[C@@H]2C(N)=O` gave a z-score of -0.0052. `CC(C)N1C(=O)[C@@]2(c3ccc([N+](=O)[O-])cc3)CC(=O)N(CC34CC5CC(CC(C5)C3)C4)[C@@H]2c2ccc(CO)cc21` showed a z-score of 0.192. `CC(=O)NCCCC[C@@H]1NC(=O)[C@@H]2C[C@H](C(=O)NCCCCN(C)C)[C@H](c3ccc(O)cc3)N2C1=O` showed a z-score of 1.42. Work on `Cc1ccccc1C(O)C1C=CC2C(=O)N(C)C(=O)C2N1N1CCCCC1` (centres undefined) yielded a z-score of -0.578. Work on `CCOC(=O)C[C@H]1[C@H](OC(=O)c2ccc(C(=O)c3ccccc3)cc2)[C@@H](NC(=O)C2CCCCC2)c2cc(OCCCO)ccc2N1C(=O)c1ccccc1` yielded a z-score of -0.195. For `COc1ccc([Si](C)(C)[C@@H]2[C@@H](CC(=O)N3CCC[C@H]3CO)O[C@]3(C(=O)N(C)c4c(Br)cc(C)cc43)[C@H]2C)cc1`, the z-score was 0.49. Work on `COC(=O)[C@@]1(Cc2ccc(F)cc2)[C@H]2c3cc(C(=O)N4CCCC4)n(Cc4cccc5ccccc45)c3C[C@H]2CN1C(=O)c1ccccc1` yielded a z-score of -0.805. Work on `C=CC(COC(C)=O)NS(=O)(=O)c1ccc(Br)cc1` (centres undefined) yielded a z-score of -0.0852. `CC(C)(C)OC(=O)CC[C@@]1(C(=O)O)N=C(c2ccc(OCCCO)cc2)O[C@@H]1c1ccccc1N=[N+]=[N-]` showed a z-score of 0.188. In the case of `CCOC(=O)C1=CCC(c2ccc(C#N)cc2)N(S(=O)(=O)c2ccc(C)cc2)C1` (centres undefined), the z-score was -1.14. For `O=C1OCCC=C[C@H]2OC34C=CCN(Cc5ccccc5)C(=O)[C@H]3N(CCCO)C(=O)[C@@H]4C12` (some centres undefined), the z-score was 0.577. Molecule `O=C1OCC=C[C@H]2OC34C=CCN(c5ccc(Cl)cc5)C(=O)[C@H]3N(CCCCCCO)C(=O)[C@@H]4[C@@H]12` (some centres undefined) has a z-score of 0.32. `COC(=O)C(CC#Cc1ccc2c(c1)[C@]1(C(=O)N2)[C@H](c2ccc(OCCO)cc2)N2[C@H](c3ccccc3)[C@H](c3ccccc3)OC(=O)[C@H]2[C@@H]1C(=O)NC[C@H](O)c1ccccc1)C(=O)OC` gave a z-score of 0.876. Work on `CCOC(=O)C1=CC[C@@H](c2ccccc2Cl)N(S(=O)(=O)c2ccc(C)cc2)C1` yielded a z-score of -0.378. Work on `O=C1O[C@H](c2ccccc2)[C@H](c2ccccc2)N2[C@H]1[C@@H](C(=O)O)[C@]1(C(=O)Nc3ccc(C#CC4=CCCCC4)cc31)[C@H]2c1ccc(OCCO)cc1` yielded a z-score of 0.199. With `N#Cc1ccc(NN2C(C(O)c3ccc([N+](=O)[O-])cc3)C=CC3C(=O)N(c4ccccc4)C(=O)C32)cc1` (centres undefined) the z-score was -1.14.

Source: PubChem BioAssay
